Holding throughout (conditions): mRNA level, 48 h; actives raise or lower the signal
Read-out in test [1]: ABC Transporter (ABCC3), ABCC3 (gene 8714)
Briefly: LTEA_HepaRG_ABCC3: Life Technologies and Expression Analysis (LTEA) Assay for ABC Transporter (ABCC3) using HepaRG (AID 2283462). The procedure, abridged:
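Transcript level by TaqMan qRT-PCR, normalised to three housekeeping genes, fitted in both directions relative to vehicle. Chemicals tested in duplicate at eight half-log concentrations up to 100 uM for 48 h on HepaRG cells (0.5% DMSO).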

Read-out in test [2]: ABC Transporter (ABCB11), ABCB11 (gene 8647)
Briefly: LTEA_HepaRG_ABCB11: Life Technologies and Expression Analysis (LTEA) Assay for ABC Transporter (ABCB11) using HepaRG (AID 2283463). The procedure, abridged:
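ABCB11 transcript levels are read by Fluidigm TaqMan qRT-PCR after 48 h chemical treatment of human HepaRG cells. Concentrations span 100 uM downward in half-log steps with 0.5% DMSO; gain or loss is fitted against DMSO controls.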

Read-out in test [3]: ABC Transporter (ABCC2), ABCC2 (gene 1244)
Briefly: LTEA_HepaRG_ABCC2: Life Technologies and Expression Analysis (LTEA) Assay for ABC Transporter (ABCC2) using HepaRG (AID 2283464). Put shortly:
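Endpoint is ABCC2 transcript level from qRT-PCR, normalized to three housekeeping genes and fitted bidirectionally relative to DMSO. Human HepaRG cells received test chemical for 48 h at up to 100 uM (8 points, half-log steps, 0.5% DMSO), duplicate wells.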

Read-out in test [4]: Broad substrate specificity ATP-binding cassette transporter ABCG2 (Homo sapiens) (UniProt Q9UNQ0)
Briefly: LTEA_HepaRG_ABCG2: Life Technologies and Expression Analysis (LTEA) Assay for ABC Transporter (ABCG2) using HepaRG (AID 2283465). Put shortly:
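Read-out is ABCG2 mRNA induction or loss quantified by qRT-PCR after 48 h chemical treatment of human HepaRG cells, normalized to three housekeeping genes. Concentrations reached 100 uM top in half-log steps; fitting was bidirectional against 0.5% DMSO.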

Read-out in test [5]: ATP-citrate lyase (ACLY), ACLY (gene 47)
Briefly: LTEA_HepaRG_ACLY: Life Technologies and Expression Analysis (LTEA) Assay for ATP-citrate lyase (ACLY) using HepaRG (AID 2283466). The procedure, abridged: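 HepaRG, 48 h exposure, 8-pt half-log dilutions (top 100 uM), 0.5% DMSO. Readout: ACLY mRNA, TaqMan qRT-PCR, housekeeping-normalized (ACTB/GAPDH/POLR2A). Bidirectional curve fit vs DMSO.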

Read-out in test [6]: Peroxisomal acyl-coenzyme A oxidase 1 (ACOX1) gene, ACOX1 (gene 51)
Briefly: LTEA_HepaRG_ACOX1: Life Technologies and Expression Analysis (LTEA) Assay for Peroxisomal acyl-coenzyme A oxidase 1 (ACOX1) gene using HepaRG (AID 2283467). Put shortly: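 Measured by qRT-PCR against three housekeeping genes: ACOX1 transcript change in human HepaRG cells after 48 h dosing. Concentrations ran up to 100 uM in half-log steps. Curves were fitted bidirectionally relative to 0.5% DMSO.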

Read-out in test [7]: Alkaline Phosphatase, Placental (ALPP) gene, ALPP (gene 250)
Briefly: LTEA_HepaRG_ALPP: Life Technologies and Expression Analysis (LTEA) Assay for Alkaline Phosphatase, Placental (ALPP) gene using HepaRG (AID 2283468). The procedure, abridged: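 ALPP transcript level, measured by qRT-PCR and normalized to three housekeeping genes (ACTB, GAPDH, POLR2A), after 48 h dosing of differentiated HepaRG in serum-free induction medium. Top concentration 100 uM with half-log dilutions (8 points, 0.5% DMSO, duplicates); bidirectional fitting relative to DMSO.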

Read-out in test [8]: Bcl-2 (BAD) gene, BAD (gene 572)
Briefly: LTEA_HepaRG_BAD: Life Technologies and Expression Analysis (LTEA) Assay for Bcl-2 (BAD) gene using HepaRG (AID 2283469). The procedure, abridged: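 BAD transcript change, measured by qRT-PCR against three housekeeping genes and fitted in both directions relative to 0.5% DMSO, after 48 h chemical treatment of human HepaRG liver cells at concentrations up to 100 uM.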

Read-out in test [9]: Bcl-2 (BAX) gene, BAX (gene 581)
Briefly: LTEA_HepaRG_BAX: Life Technologies and Expression Analysis (LTEA) Assay for Bcl-2 (BAX) gene using HepaRG (AID 2283470). The procedure, abridged: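 Concentration-response endpoint fitted in both directions relative to 0.5% DMSO vehicle. Human HepaRG cultures receive test chemicals for 48 h at up to 100 uM; BAX mRNA is quantified by qRT-PCR against housekeeping genes.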

Read-out in test [10]: adenosine kinase (ADK) gene, ADK (gene 132)
Briefly: LTEA_HepaRG_ADK: Life Technologies and Expression Analysis (LTEA) Assay for adenosine kinase (ADK) gene using HepaRG (AID 2283471). The procedure, abridged: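 Differentiated HepaRG cells dosed 48 h in serum-free induction medium, 0.5% DMSO vehicle, eight half-log concentrations from 100 uM, in duplicate. ADK mRNA by TaqMan qRT-PCR normalised to ACTB, GAPDH, POLR2A; bidirectional fit versus DMSO.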

Read-out in test [11]: Alpha-fetoprotein (AFP) gene, AFP (gene 174)
Briefly: LTEA_HepaRG_AFP: Life Technologies and Expression Analysis (LTEA) Assay for Alpha-fetoprotein (AFP) gene using HepaRG (AID 2283472). Put shortly: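 After a 48 h plating period, cells are moved to serum-free induction medium and dosed in duplicate (100 uM maximum, half-log dilutions, 0.5% DMSO) for another 48 h. Total RNA goes to TaqMan qRT-PCR; AFP signal is housekeeping-normalized.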

Read-out in test [12]: BCL2L11 (gene 10018)
Briefly: LTEA_HepaRG_BCL2L11: Life Technologies and Expression Analysis (LTEA) Assay for Bcl-2 (BCL2L11) gene using HepaRG (AID 2283473). The procedure, abridged:
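BCL2L11 transcript levels are measured by Fluidigm qRT-PCR, normalized to three housekeeping genes. HepaRG cultures were plated 48 h, then treated 48 h with test chemical (top 100 uM, half-log, 0.5% DMSO vehicle); curves were fitted bidirectionally against DMSO.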

Read-out in test [13]: Apolipoprotein A-V (APOA5) gene, APOA5 (gene 116519)
Briefly: LTEA_HepaRG_APOA5: Life Technologies and Expression Analysis (LTEA) Assay for Apolipoprotein A-V (APOA5) gene using HepaRG (AID 2283474). The procedure, abridged:
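APOA5 transcript levels were quantified by qRT-PCR, normalized to three housekeeping genes, after 48 h chemical treatment of HepaRG cells (8 points, 100 uM maximum, half-log steps, 0.5% DMSO). Curves fitted in both directions against vehicle.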

Read-out in test [14]: Apoptosis regulator Bcl-2 (Homo sapiens) (UniProt P10415)
Briefly: LTEA_HepaRG_BCL2: Life Technologies and Expression Analysis (LTEA) Assay for Bcl-2 gene using HepaRG (AID 2283475). Put shortly:
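Expression change of BCL2 mRNA in HepaRG after 48 h dosing, quantified by TaqMan qRT-PCR against three endogenous controls. Concentration-response used eight points up to 100 uM, vehicle 0.5% DMSO.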

Read-out in test [15]: Bcl-2 (BID) gene, BID (gene 637)
Briefly: LTEA_HepaRG_BID: Life Technologies and Expression Analysis (LTEA) Assay for Bcl-2 (BID) gene using HepaRG (AID 2283476). Put shortly:
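Gain or loss of BID expression is fitted relative to 0.5% DMSO vehicle. Human HepaRG liver cells received a 48 h chemical exposure over an eight-point concentration range.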

Read-out in test [16]: Caspase-3 (Homo sapiens) (UniProt P42574)
Briefly: LTEA_HepaRG_CASP3: Life Technologies and Expression Analysis (LTEA) Assay for cysteine-aspartic acid protease (CASP3) using HepaRG (AID 2283477). Put shortly: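 Expression of CASP3 was quantified by TaqMan qRT-PCR against three housekeeping genes (ACTB, GAPDH, POLR2A), bidirectionally versus 0.5% DMSO. HepaRG cultures received compounds in duplicate, top 100 uM with half-log steps, for 48 h in serum-free induction medium.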

Read-out in test [17]: Cytochrome P450 (CYP24A1), CYP24A1 (gene 1591)
Briefly: LTEA_HepaRG_CYP24A1: Life Technologies and Expression Analysis (LTEA) Assay for Cytochrome P450 (CYP24A1) using HepaRG (AID 2283478). The procedure, abridged:
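mRNA of CYP24A1 quantified by TaqMan qRT-PCR (ACTB/GAPDH/POLR2A normalization) after 48 h chemical exposure of HepaRG cells, top concentration 100 uM, half-log steps, 0.5% DMSO vehicle, duplicates. Curves fitted bidirectionally against DMSO baseline.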

Read-out in test [18]: Cytochrome P450 (CYP1A2), CYP1A2 (gene 1544)
Briefly: LTEA_HepaRG_CYP1A2: Life Technologies and Expression Analysis (LTEA) Assay for Cytochrome P450 (CYP1A2) using HepaRG (AID 2283479). Put shortly:
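CYP1A2 transcript measured by TaqMan qRT-PCR against three housekeeping genes after 48-hour chemical exposure of HepaRG cells. Eight-point half-log series topping at 100 uM in 0.5% DMSO, duplicates; gain or loss fitted relative to vehicle.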

Read-out in test [19]: cysteine-aspartic acid protease (CASP8), CASP8 (gene 841)
Briefly: LTEA_HepaRG_CASP8: Life Technologies and Expression Analysis (LTEA) Assay for cysteine-aspartic acid protease (CASP8) using HepaRG (AID 2283480). Put shortly: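 HepaRG, 48 h exposure, duplicate wells; 8 conc, half-log from 100 uM, 0.5% DMSO. Serum-free induction medium. CASP8 mRNA by TaqMan qRT-PCR, norm. ACTB/GAPDH/POLR2A; gain/loss fitted vs DMSO.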

Read-out in test [20]: Cytochrome P450 (CYP2B6), CYP2B6 (gene 1555)
Briefly: LTEA_HepaRG_CYP2B6: Life Technologies and Expression Analysis (LTEA) Assay for Cytochrome P450 (CYP2B6) using HepaRG (AID 2283481). Put shortly:
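CYP2B6 transcript level quantified by qRT-PCR against three housekeeping genes, fitted bidirectionally relative to DMSO. HepaRG cultures received chemicals for 48 h, 8-point half-log series from 100 uM in 0.5% DMSO, duplicate wells, serum-free induction medium.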

Active and inactive are the calls of the source. The calls were made as follows: active = hit-call score of the fitted dose curve at least 0.9, where 1 is the maximum; inactive = score below 0.9.

Among the data in PubChem BioAssay (EPA / NIEHS) are outcome and AC50 values, retold here.

Apoptosis regulator Bcl-2 (Homo sapiens), sequence (P10415 whole entry, looked up): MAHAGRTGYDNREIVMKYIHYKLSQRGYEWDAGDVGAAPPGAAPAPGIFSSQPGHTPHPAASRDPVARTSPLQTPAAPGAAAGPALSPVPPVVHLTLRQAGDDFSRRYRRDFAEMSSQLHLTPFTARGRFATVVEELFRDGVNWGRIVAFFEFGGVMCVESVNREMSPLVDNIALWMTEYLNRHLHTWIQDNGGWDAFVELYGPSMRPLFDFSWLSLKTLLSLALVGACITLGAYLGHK
Caspase-3 (Homo sapiens), sequence (P42574 whole entry, looked up): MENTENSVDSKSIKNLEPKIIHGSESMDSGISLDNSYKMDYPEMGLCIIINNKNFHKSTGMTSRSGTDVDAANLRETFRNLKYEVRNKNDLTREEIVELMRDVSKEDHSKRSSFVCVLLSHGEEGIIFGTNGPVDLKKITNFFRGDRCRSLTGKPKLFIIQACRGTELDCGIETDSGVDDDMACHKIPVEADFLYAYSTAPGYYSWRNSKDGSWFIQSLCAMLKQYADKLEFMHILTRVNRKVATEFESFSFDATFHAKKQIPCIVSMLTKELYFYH
Broad substrate specificity ATP-binding cassette transporter ABCG2 (Homo sapiens), sequence (Q9UNQ0 whole entry, looked up): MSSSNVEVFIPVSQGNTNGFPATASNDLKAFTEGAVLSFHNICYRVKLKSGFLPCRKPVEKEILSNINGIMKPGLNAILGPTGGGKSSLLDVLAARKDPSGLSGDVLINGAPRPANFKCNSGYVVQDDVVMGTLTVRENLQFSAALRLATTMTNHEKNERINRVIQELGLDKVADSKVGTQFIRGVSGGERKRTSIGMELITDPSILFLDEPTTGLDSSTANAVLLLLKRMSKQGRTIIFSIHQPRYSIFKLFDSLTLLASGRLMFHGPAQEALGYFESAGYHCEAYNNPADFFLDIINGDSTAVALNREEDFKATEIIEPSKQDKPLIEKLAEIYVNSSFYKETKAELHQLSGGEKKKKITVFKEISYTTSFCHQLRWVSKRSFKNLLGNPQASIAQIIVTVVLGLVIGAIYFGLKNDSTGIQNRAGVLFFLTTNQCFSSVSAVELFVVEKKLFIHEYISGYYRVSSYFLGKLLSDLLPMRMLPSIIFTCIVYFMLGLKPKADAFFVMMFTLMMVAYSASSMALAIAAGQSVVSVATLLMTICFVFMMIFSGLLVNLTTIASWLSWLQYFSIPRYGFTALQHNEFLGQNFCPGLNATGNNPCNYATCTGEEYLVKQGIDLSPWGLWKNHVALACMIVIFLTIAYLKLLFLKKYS

`CCCOc1nn(C(=O)NS(=O)(=O)c2ccccc2C(=O)OC)c(=O)n1C`: the call in [1], in test [2], in test [3], in [4], in test [5] and in test [6] was inactive. The outcome in test [7], in [8], in test [9], in test [10], in test [11] and in test [12] was inactive. The result in test [13], in [14], in test [15], in test [16], in [17] and in test [18] was inactive. In addition, the call in test [19] and in test [20] was inactive.

Consider `CCOP(=S)(OCC)OC(Cl)C(Cl)(Cl)Cl` (stereo unspecified), for which the call in [1], in test [2], in [3], in [4], in [5] and in test [6] was inactive. The outcome in [7], in [8], in [9], in test [10], in [11] and in test [12] was inactive. Besides, the outcome in test [13], in [14], in test [15], in test [16], in test [17] and in [18] was inactive. In addition, the result in [19] was inactive. For the same molecule, the half-maximal activity concentration (AC50) in [20] is 24 µM (active).

As to `CN1COCN(Cc2cnc(Cl)s2)C1=N[N+](=O)[O-]`, the result in [1], in test [2], in test [3], in test [4], in [5] and in [6] was inactive. The call in test [7], in test [8], in [9], in test [10], in test [11] and in test [12] was inactive. Moreover, the molecule was called inactive in [13], in test [14], in [15], in test [16], in test [17] and in test [18]. For the same molecule, the call in test [19] was inactive. For the same molecule, the AC50 in test [20] was 50 µM (active).

Regarding `CCNc1nc(Cl)nc(NC(C)(C)C#N)n1`, the outcome in [1], in [2], in test [4], in [5], in test [6] and in [7] was inactive. The call in [9], in test [10], in test [11], in test [12], in [13] and in [14] was inactive. Also, the call in [15], in test [16], in [17] and in test [18] was inactive. For the same molecule, the half-maximal activity concentration (AC50) in test [3] is 5.92 µM (active); in [20], 1.68 µM (active).

With `CC(Oc1cccc(Cl)c1)C(=O)O` (stereo unspecified), the outcome in test [1], in [2], in test [5], in test [6], in test [7] and in [8] was inactive. Moreover, the outcome in test [9], in test [10], in test [11], in [12], in test [13] and in test [14] was inactive. Moreover, the molecule was called inactive in test [16], in test [17], in test [18] and in test [19]. Further, the results for the half-maximal activity concentration (AC50) in test [3], in test [4] and in test [20] were 20.2 µM (active), 5.79 µM (active) and 2.24 µM (active), respectively.

As to `CNC(=O)ON=C(C)SC`, the call in [1], in test [3], in test [4], in [5], in test [6] and in test [7] was inactive. Also, the result in test [9], in test [10], in test [11], in test [12], in [13] and in [14] was inactive. The molecule was classed as inactive in [15], in test [16], in test [17], in [18], in [19] and in [20]. The concentration at half-maximal activity (AC50) in test [2] was 16.7 µM (active).
